Counter-ions that a name gives are not always drawn.
Legend:
Assay in all cases: phenotypically active (imaging signature differs from DMSO and reproducible) at any of 0.3-9 uM (binary (1 = active, 0 = inactive)); higher = active
Details in all cases: treatment time: 24 h
A549-ACTB-RAB5A = tested on: A549-ACTB-RAB5A
Method in brief: (§1)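 Each of fifteen gene-edited A549, HepG2 and WPMY1 reporter lines, marked with BFP for segmentation and GFP and RFP/FusionRed, was treated in four wells at 0.3, 1, 3 or 9 µM for 24 h prior to live imaging. Normalisation of per-well live-cell features used solvent control wells. Deviation needed ≥3 of 4 wells beyond the 95th percentile of control Euclidean distances, and reproducibility needed a median replicate Pearson correlation above the 95th percentile of non-replicates. Both were required for phenotypic activity.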

A549-CANX-COX4 = tested on: A549-CANX-COX4
Method in brief: as §1

A549-GM130-SQSTM1 = tested on: A549-GM130-SQSTM1
Method in brief: as §1

A549-TP53BP1-CLTA = tested on: A549-TP53BP1-CLTA
Method in brief: as §1

A549-TUBA1B-RELA = tested on: A549-TUBA1B-RELA
Method in brief: as §1

HepG2-ACTB-RAB5A = tested on: HepG2-ACTB-RAB5A
Method in brief: as §1

HepG2-CANX-COX4 = tested on: HepG2-CANX-COX4
Method in brief: as §1

HepG2-GM130-SQSTM1 = tested on: HepG2-GM130-SQSTM1
Method in brief: as §1

HepG2-TP53BP1-CLTA = tested on: HepG2-TP53BP1-CLTA
Method in brief: as §1

HepG2-TUBA1B-RELA = tested on: HepG2-TUBA1B-RELA
Method in brief: as §1

WPMY1-ACTB-RAB5A = tested on: WPMY1-ACTB-RAB5A
Method in brief: as §1

WPMY1-CANX-COX4 = tested on: WPMY1-CANX-COX4
Method in brief: as §1

WPMY1-GM130-SQSTM1 = tested on: WPMY1-GM130-SQSTM1
Method in brief: as §1

WPMY1-TP53BP1-CLTA = tested on: WPMY1-TP53BP1-CLTA
Method in brief: as §1

WPMY1-TUBA1B-RELA = tested on: WPMY1-TUBA1B-RELA
Method in brief: as §1

Measured: phenotypically active

C#C[C@]1(O)CC[C@H]2[C@@H]3CCc4cc(OC)ccc4[C@H]3CC[C@@]21C [mestranol]
inactive: A549-ACTB-RAB5A 0 | A549-CANX-COX4 0 | A549-GM130-SQSTM1 0 | A549-TP53BP1-CLTA 0 | A549-TUBA1B-RELA 0 | HepG2-ACTB-RAB5A 0 | HepG2-CANX-COX4 0 | HepG2-GM130-SQSTM1 0 | HepG2-TP53BP1-CLTA 0 | HepG2-TUBA1B-RELA 0 | WPMY1-ACTB-RAB5A 0 | WPMY1-CANX-COX4 0 | WPMY1-GM130-SQSTM1 0 | WPMY1-TP53BP1-CLTA 0 | WPMY1-TUBA1B-RELA 0

CCc1c(C)[nH]c2c1C(=O)C(CN1CCOCC1)CC2 (stereo not given) [molindone]
inactive: A549-ACTB-RAB5A 0 | A549-CANX-COX4 0 | A549-GM130-SQSTM1 0 | A549-TP53BP1-CLTA 0 | A549-TUBA1B-RELA 0 | HepG2-ACTB-RAB5A 0 | HepG2-CANX-COX4 0 | HepG2-GM130-SQSTM1 0 | HepG2-TP53BP1-CLTA 0 | HepG2-TUBA1B-RELA 0 | WPMY1-ACTB-RAB5A 0 | WPMY1-CANX-COX4 0 | WPMY1-GM130-SQSTM1 0 | WPMY1-TP53BP1-CLTA 0 | WPMY1-TUBA1B-RELA 0

C[C@]12CC[C@@H]3c4ccc(OS(=O)(=O)O)cc4CC[C@H]3[C@@H]1CCC2=O [estrone sulfuric acid]
inactive: A549-ACTB-RAB5A 0 | A549-CANX-COX4 0 | A549-GM130-SQSTM1 0 | A549-TP53BP1-CLTA 0 | A549-TUBA1B-RELA 0 | HepG2-ACTB-RAB5A 0 | HepG2-CANX-COX4 0 | HepG2-GM130-SQSTM1 0 | HepG2-TP53BP1-CLTA 0 | HepG2-TUBA1B-RELA 0 | WPMY1-ACTB-RAB5A 0 | WPMY1-CANX-COX4 0 | WPMY1-GM130-SQSTM1 0 | WPMY1-TP53BP1-CLTA 0 | WPMY1-TUBA1B-RELA 0

CCOC(=O)[C@H](CCc1ccccc1)N[C@@H](C)C(=O)N1CCC[C@H]1C(=O)O [enalapril]
inactive: A549-ACTB-RAB5A 0 | A549-CANX-COX4 0 | A549-GM130-SQSTM1 0 | A549-TP53BP1-CLTA 0 | A549-TUBA1B-RELA 0 | HepG2-ACTB-RAB5A 0 | HepG2-CANX-COX4 0 | HepG2-GM130-SQSTM1 0 | HepG2-TP53BP1-CLTA 0 | HepG2-TUBA1B-RELA 0 | WPMY1-ACTB-RAB5A 0 | WPMY1-CANX-COX4 0 | WPMY1-GM130-SQSTM1 0 | WPMY1-TP53BP1-CLTA 0 | WPMY1-TUBA1B-RELA 0

COc1cc2c3cc1Oc1cc(ccc1O)C[C@@H]1c4c(cc(OC)c(O)c4Oc4ccc(cc4)C[C@@H]3N(C)CC2)CC[N+]1(C)C [(+)-Tubocurarine chloride]
inactive: A549-ACTB-RAB5A 0 | A549-CANX-COX4 0 | A549-GM130-SQSTM1 0 | A549-TP53BP1-CLTA 0 | A549-TUBA1B-RELA 0 | HepG2-ACTB-RAB5A 0 | HepG2-CANX-COX4 0 | HepG2-GM130-SQSTM1 0 | HepG2-TP53BP1-CLTA 0 | HepG2-TUBA1B-RELA 0 | WPMY1-ACTB-RAB5A 0 | WPMY1-CANX-COX4 0 | WPMY1-GM130-SQSTM1 0 | WPMY1-TP53BP1-CLTA 0 | WPMY1-TUBA1B-RELA 0

CCN(CC)C(C)CN1c2ccccc2Sc2ccccc21 (stereo not given) [profenamine]
inactive: A549-ACTB-RAB5A 0 | A549-CANX-COX4 0 | A549-GM130-SQSTM1 0 | A549-TP53BP1-CLTA 0 | A549-TUBA1B-RELA 0 | HepG2-ACTB-RAB5A 0 | HepG2-CANX-COX4 0 | HepG2-GM130-SQSTM1 0 | HepG2-TP53BP1-CLTA 0 | HepG2-TUBA1B-RELA 0 | WPMY1-ACTB-RAB5A 0 | WPMY1-CANX-COX4 0 | WPMY1-GM130-SQSTM1 0 | WPMY1-TP53BP1-CLTA 0 | WPMY1-TUBA1B-RELA 0

CNS(=O)(=O)CCc1ccc2[nH]cc(C3CCN(C)CC3)c2c1 [naratriptan]
inactive: A549-ACTB-RAB5A 0 | A549-CANX-COX4 0 | A549-GM130-SQSTM1 0 | A549-TP53BP1-CLTA 0 | A549-TUBA1B-RELA 0 | HepG2-ACTB-RAB5A 0 | HepG2-CANX-COX4 0 | HepG2-GM130-SQSTM1 0 | HepG2-TP53BP1-CLTA 0 | HepG2-TUBA1B-RELA 0 | WPMY1-ACTB-RAB5A 0 | WPMY1-CANX-COX4 0 | WPMY1-GM130-SQSTM1 0 | WPMY1-TP53BP1-CLTA 0 | WPMY1-TUBA1B-RELA 0

Fc1ccc(-c2c3cccc(C(F)(F)F)c3nn2Cc2ccc(F)cc2Cl)cc1
inactive: A549-ACTB-RAB5A 0 | A549-CANX-COX4 0 | A549-GM130-SQSTM1 0 | A549-TP53BP1-CLTA 0 | A549-TUBA1B-RELA 0 | HepG2-ACTB-RAB5A 0 | HepG2-CANX-COX4 0 | HepG2-GM130-SQSTM1 0 | HepG2-TP53BP1-CLTA 0 | HepG2-TUBA1B-RELA 0 | WPMY1-ACTB-RAB5A 0 | WPMY1-CANX-COX4 0 | WPMY1-GM130-SQSTM1 0 | WPMY1-TP53BP1-CLTA 0 | WPMY1-TUBA1B-RELA 0

CC1=NN(c2ccc(C(=O)O)cc2)C(=O)/C1=C\c1ccc(-c2cc(C)c(C)cc2[N+](=O)[O-])o1
inactive: A549-ACTB-RAB5A 0 | A549-CANX-COX4 0 | A549-GM130-SQSTM1 0 | A549-TP53BP1-CLTA 0 | A549-TUBA1B-RELA 0 | HepG2-ACTB-RAB5A 0 | HepG2-CANX-COX4 0 | HepG2-GM130-SQSTM1 0 | HepG2-TP53BP1-CLTA 0 | HepG2-TUBA1B-RELA 0 | WPMY1-ACTB-RAB5A 0 | WPMY1-CANX-COX4 0 | WPMY1-GM130-SQSTM1 0 | WPMY1-TP53BP1-CLTA 0 | WPMY1-TUBA1B-RELA 0

NS(=O)(=O)Cc1noc2ccccc12 [zonisamide]
inactive: A549-ACTB-RAB5A 0 | A549-CANX-COX4 0 | A549-GM130-SQSTM1 0 | A549-TP53BP1-CLTA 0 | A549-TUBA1B-RELA 0 | HepG2-ACTB-RAB5A 0 | HepG2-CANX-COX4 0 | HepG2-GM130-SQSTM1 0 | HepG2-TP53BP1-CLTA 0 | HepG2-TUBA1B-RELA 0 | WPMY1-ACTB-RAB5A 0 | WPMY1-CANX-COX4 0 | WPMY1-GM130-SQSTM1 0 | WPMY1-TP53BP1-CLTA 0 | WPMY1-TUBA1B-RELA 0

O=C1CN2Cc3c(ccc(Cl)c3Cl)N=C2N1 [Anagrelide hydrochloride]
inactive: A549-ACTB-RAB5A 0 | A549-CANX-COX4 0 | A549-GM130-SQSTM1 0 | A549-TP53BP1-CLTA 0 | A549-TUBA1B-RELA 0 | HepG2-ACTB-RAB5A 0 | HepG2-CANX-COX4 0 | HepG2-GM130-SQSTM1 0 | HepG2-TP53BP1-CLTA 0 | HepG2-TUBA1B-RELA 0 | WPMY1-ACTB-RAB5A 0 | WPMY1-CANX-COX4 0 | WPMY1-GM130-SQSTM1 0 | WPMY1-TP53BP1-CLTA 0 | WPMY1-TUBA1B-RELA 0

From the supplement of paper PMC7411054
